This note sets out measurements from PubChem BioAssay AID686978 (National Center for Advancing Translational Sciences (NCATS), 2013).

The whole screen tested about 420,000 compounds, of which about 64,000 (15%) were called active. About 27% were inconclusive and are not listed. Calls follow the shape of the dose curve; as a rule, active = well fitted inhibition curve with a large enough effect; inconclusive = small, poorly fitted or top-dose-only effect; inactive = flat fitted curve, though single readings scatter. A selection follows.
% is scaled to controls: 0 for no effect and ±100 for the full control effect; potency is read from the fitted curve at half-maximal effect.

This test is described as follows: qHTS for Inhibitors of human tyrosyl-DNA phosphodiesterase 1 (TDP1): qHTS in cells in absence of CPT. Also: nearly all actives have a fitted effect of over 55% in size. The following applies: DT40 Tdp1-/- hTDP1 cells, no CPT, ATP luminescence, 48 h; activity change, negative = growth inhibition: at 46.2 µM (top of the series). The method, boiled down:
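DT40 Tdp1-/-;hTDP1 cells, no CPT (DMSO vehicle only), 400 cells/well; compounds pin-transferred; ≥48 hr, 37 °C; CellTiter-Glo 30 min RT dark, luminescence read.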
Consider `CCCCCn1c(=O)[nH]c2cc(C(=O)Nc3cc(C)cc(C)c3)ccc2c1=O`, for which the Potency was 4.61 µM (active). Turning to `Cc1cc(-c2ccccc2)nc(N2CCC(C(=O)NC34CC5CC(CC(C5)C3)C4)CC2)n1`, the “activity change, negative = growth inhibition” value was -23.1% (inactive). For `Cc1ccc(C(=O)N/C(=C/C=C/c2ccccc2)C(=O)NCc2ccco2)cc1`, the “activity change, negative = growth inhibition” value was -28.7% (inactive).

As to `CC(=O)N/C(=C/c1ccc(Cl)cc1)C(=O)NCCc1c[nH]c2ccccc12`, the “activity change, negative = growth inhibition” value is -27.7% (inactive).

Consider `CCc1ccc(S(=O)(=O)N/N=C\c2ccc([N+](=O)[O-])o2)cc1`, for which the Potency was 16.4 µM (active). `Cc1cc(C)c(C#N)c(Nc2cccc(Br)c2)n1`: the “activity change, negative = growth inhibition” value was -1.59% (inactive). In the case of `COC(=O)[C@]1(CC(C)C)N[C@H](c2ccc(SC3CCCCC3)cc2)[C@@H]2C(=O)N(C)C(=O)[C@@H]21`, the Potency was 23.1 µM (active). Take `COc1cc(SC)ccc1C(=O)NCCOc1ccccc1Cl`: the “activity change, negative = growth inhibition” value was -30% (inactive).

Turning to `CC(=O)c1ccc(-c2nnc(CCC(=O)N(C)Cc3cnc4ccccn34)o2)s1`, the “activity change, negative = growth inhibition” value was -11.2% (inactive). On to `COc1ccc(-c2cc(C(=O)NCCCN3CCOCC3)no2)cc1`, for which the “activity change, negative = growth inhibition” value was -21.3% (inactive).

In the case of `O=C(O)CCn1c(Cc2ccccc2)nc2ccccc21`, the “activity change, negative = growth inhibition” value is 4.29% (inactive). Turning to `COc1ccccc1C(=O)Nc1ccc(OCc2nnc3c4ccccc4c(C)nn23)cc1`, the Potency is 13 µM (active). With `COc1cc(C(O)c2nc(-c3cccc(C(=O)O)c3)cs2)ccc1F` (stereo unspecified), the “activity change, negative = growth inhibition” value was 3.86% (inactive). Same read-out and setting: in the case of `O=C(CSc1ccc(/C=N/NC(=O)c2cccc(F)c2)o1)Nc1ccccc1` it was -7.37% (inactive). For the compound `COc1ccccc1C(=O)NCCC(=O)N(C)Cc1cccnc1`, the “activity change, negative = growth inhibition” value was 10% (inactive). Take `CCOCCCNC(=O)Cc1cc(=O)[nH]c(=O)[nH]1`: the Potency entry is “inactive”. Turning to `CCCCN(C(=O)c1ccc(C)o1)c1c(N)n(CCCC)c(=O)[nH]c1=O`, the “activity change, negative = growth inhibition” value is 13.2% (inactive). On to `COc1ccc(CCNc2cc(N3CCN(C(=O)c4ccccc4OC)CC3)ccc2[N+](=O)[O-])cc1OC`, for which the Potency was 9.2 µM (active). Consider `COc1ccc(C(=O)NNC(=S)NC(=O)c2ccccc2)cc1`, for which the Potency is 16.4 µM (active). Take `COc1ccc(C(=O)C2CCCN(S(=O)(=O)c3cccc(C)c3)C2)c(C)c1` (stereo unspecified): the Potency was 18.4 µM (active). As for `Cc1noc(C)c1CSCC(=O)Nc1ccc(Br)cc1Cl`, the Potency is 10.3 µM (active). With `Cc1nc2c(-c3ccc(F)cc3)c(C)nn2c(C)c1CCC(=O)N1CCN(c2ccccn2)CC1`, the “activity change, negative = growth inhibition” value is -25.4% (inactive). On to `CCOC(=O)Cc1cc(=O)[nH]c(=O)[nH]1`, for which the “activity change, negative = growth inhibition” value was -0.765% (inactive). For the compound `CCCC12CN3CC(C)(CN(C1)C3c1ccccc1Cl)C2=O` (stereo unspecified), the “activity change, negative = growth inhibition” value was -2.7% (inactive). For the compound `CCN(CC)S(=O)(=O)c1ccc(Cl)c(NC(=O)c2ccncc2)c1`, the “activity change, negative = growth inhibition” value is -13.3% (inactive). Still for that read-out and setting: with `S=c1[nH]nc(Nc2ccccc2)s1` the figure was -28.6% (inactive); with `COc1ccc(NC(=O)CN(C)C(=O)CC2CCCCC2)cc1`, 2.34% (inactive); with `COc1ccc(NC(=O)CN(C)C(=O)/C=C/c2cn(Cc3ccccc3)nc2-c2cccnc2)cc1`, -21.8% (inactive). As for `CCc1ccc(N2CC(O)=C(c3nc4ccccc4c(=O)[nH]3)C2=N)cc1`, the Potency was 14.6 µM (active). On to `CC(C(=O)N1CCOCC1)N1c2cccc3cccc(c23)S1(=O)=O` (stereo unspecified), for which the “activity change, negative = growth inhibition” value was -9.94% (inactive). For the compound `Cc1cc(NS(=O)(=O)c2ccc(NC(=O)c3ccccc3C)cc2)nc(C)n1`, the “activity change, negative = growth inhibition” value was 6.45% (inactive).

As to `O=C(c1cc2ccccc2o1)N1CCN(S(=O)(=O)c2ccc(Cl)s2)CC1`, the Potency is 14.6 µM (active). Take `COC(=O)c1ccc(CNC(=O)C2CCC(=O)N(Cc3ccccn3)C2)cc1` (stereo unspecified): the “activity change, negative = growth inhibition” value was 6.62% (inactive). In the case of `O=C(CSc1oc(-c2ccccc2)nc1S(=O)(=O)c1ccc(Br)cc1)NC1CCCCC1`, the “activity change, negative = growth inhibition” value is -0.03% (inactive). As for `CC1(C)C2CC[C@]3(C)C(CC=C4[C@@H]5C[C@@](C)(CO)CC[C@]5(C(=O)O)CC[C@]43C)[C@@]2(C)CC[C@@H]1O` (stereo partly specified), the “activity change, negative = growth inhibition” value was -5.43% (inactive). For `CCCc1cc(=O)[nH]c(SCc2cc(=O)oc3c(C)c(C)ccc23)n1`, the “activity change, negative = growth inhibition” value is -12.2% (inactive). As for `CCOC(=O)c1cc(NC(=O)c2cccnc2)cc(C(=O)OCC)c1`, the “activity change, negative = growth inhibition” value is -5.59% (inactive). Turning to `CC(/C=N/NC(=O)c1cc(-c2ccc3ccccc3c2)n[nH]1)=C\c1ccco1`, the Potency was 23.1 µM (active). For the compound `C[C@@H]1CN([C@@H](C)CO)C(=O)CCCn2nncc2CO[C@H]1CN(C)C(=O)Nc1ccc(C(F)(F)F)cc1`, the “activity change, negative = growth inhibition” value is -17.4% (inactive).

`COc1ccc(C(CNCC(=O)Nc2ccccc2F)N(C)C)cc1` (stereo unspecified): the “activity change, negative = growth inhibition” value is 6.62% (inactive).

In the case of `COc1cc(Cl)c(NC(=O)C(NS(=O)(=O)c2cccs2)C(C)C)c(OC)c1` (stereo unspecified), the “activity change, negative = growth inhibition” value was -19.6% (inactive). For `COC(=O)c1ccc2nc(-c3cccc(Br)c3)c(Cc3ccccc3C(F)(F)F)n2c1`, the “activity change, negative = growth inhibition” value is -18% (inactive). As for `O=C(Nn1c(-c2ccccc2)nc2ccccc2c1=O)c1ccc([N+](=O)[O-])cc1`, the “activity change, negative = growth inhibition” value is -6.88% (inactive). For the compound `CC1CC1C(=O)OCC(=O)c1c(N)n(C)c(=O)n(C)c1=O` (stereo unspecified), the “activity change, negative = growth inhibition” value was 8.67% (inactive). For `COc1ccc(Cl)cc1NC(=O)COC(=O)C(CC(C)C)N1C(=O)C2CC=CCC2C1=O` (stereo unspecified), the Potency is 18.4 µM (active). For the compound `COC(=O)C1=C(C)N=C2SC(C)C(=O)N2C1/C=C/c1ccccc1` (stereo unspecified), the “activity change, negative = growth inhibition” value is -13.3% (inactive).

In the case of `O=C(O)C1CCN(C(=O)OCc2ccccc2)CC1`, the “activity change, negative = growth inhibition” value was 0.979% (inactive). The same measure, in the same setting: in the case of `O=C(Nc1ccc2c(c1)OCO2)C1CC1(Cl)Cl` (stereo unspecified) it was -18.3% (inactive). Take `Cc1ccc(CNC(=O)CN2CCN(Cc3ccc(Cl)cc3)C2=O)cc1`: the “activity change, negative = growth inhibition” value was -6.2% (inactive).

As to `Cc1cc(NC(=O)CSc2nc(=O)cc(N)n2-c2ccc(F)cc2)no1`, the “activity change, negative = growth inhibition” value is 9.07% (inactive). As for `COc1ccc(CNC(=O)Cn2nnc(-c3ccc(S(C)(=O)=O)cc3)n2)cc1`, the “activity change, negative = growth inhibition” value was 3.37% (inactive). Regarding `Cc1ccc(-n2cc(CN(C)Cc3nccn3C)c(-c3cccc(C)c3)n2)cc1`, the Potency is 23.1 µM (active). For `CC(=O)Nc1ccc(S(=O)(=O)Nc2cc(C)cn(Cc3ccc(C)cc3)c2=O)cc1`, the Potency is 11.6 µM (active). On to `CCC(=O)N1c2ccc(S(=O)(=O)CCC(=O)N3CCN(c4ccccc4)CC3)cc2CC1C` (stereo unspecified), for which the “activity change, negative = growth inhibition” value is -26.5% (inactive). Same read-out and setting: in the case of `Nc1nonc1-n1nnc(C(=O)N/N=C/C2CCCCC2)c1-c1ccccc1` it was 6.3% (inactive). Same read-out and setting: with `CCCCOc1ccc(C(=O)NCc2ccncc2)cc1` the figure was -49% (inactive); with `CCC(C)(C)n1nnnc1C(c1ccccc1OC)N1CCSCC1` (stereo unspecified), -21% (inactive); with `COc1ccccc1C(=O)NC(=O)COC(=O)c1ccco1`, -4.23% (inactive).

As to `O=S(=O)(c1ccccc1)N1CCC2(CC1)CN(Cc1nccs1)C2`, the “activity change, negative = growth inhibition” value is -16.2% (inactive). The same measure, in the same setting: with `NC(=O)C1CCN(C(=O)c2cn(-c3ccccc3)nc2-c2cccnc2)CC1` the figure was -4.22% (inactive).

Consider `Cn1c(-c2ccc(C(=O)c3ccccc3)s2)nc2ccccc21`, for which the “activity change, negative = growth inhibition” value was -29.8% (inactive). In the case of `CC1CN(Cc2ccco2)C(=S)N(c2ccccc2)C1=O` (stereo unspecified), the “activity change, negative = growth inhibition” value is -2.45% (inactive). In the case of `Cc1ccccc1N1CCN(C2CCCN(C(=O)c3cn4c(C)cccc4n3)C2)CC1` (stereo unspecified), the Potency was 14.6 µM (active). Take `O=C(N/N=C/c1ccc(Cl)c(Cl)c1)c1ccc2nc[nH]c2c1`: the Potency is 23.1 µM (active). For `COc1cccc(N(C(=O)CNC(=O)c2ccco2)C(C(=O)NC2CCCCC2)c2cccnc2)c1` (stereo unspecified), the “activity change, negative = growth inhibition” value is -7.84% (inactive). Regarding `CCOc1ccc(Nc2nc(Cl)nc(N3CCN(c4ccc(OC)cc4)CC3)n2)cc1`, the Potency was 13 µM (active). Take `CC(C)CNC(=O)c1cc(-c2ccc(Br)cc2)on1`: the “activity change, negative = growth inhibition” value was -14.2% (inactive). With `c1ccc(-c2[nH]ncc2-c2nc3ccccc3[nH]2)cc1`, the “activity change, negative = growth inhibition” value was 6.23% (inactive). `Cc1ccsc1CNn1cnnc1SCc1ccccc1F`: the “activity change, negative = growth inhibition” value is -16.7% (inactive). Turning to `CC(=O)NC1C(Oc2ccc(C=O)cc2)OC(COC(C)=O)C(OC(C)=O)C1OC(C)=O` (stereo unspecified), the “activity change, negative = growth inhibition” value was 10.4% (inactive). As to `CN(c1ccccc1)S(=O)(=O)c1cccc(NC(=O)Cc2ccc(Cl)cc2)c1`, the Potency was 23.1 µM (active).
